The record followed here is PubChem BioAssay AID1508615 (Milbrandt Lab, Department of Genetics, Washington …, 2020).

In all, about 1,600 compounds went through this assay and about 20 (1%) were called active.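 The calls were made as follows: active = ratio of uncleaved NAD to its breakdown product ADP-ribose above 4, meaning the enzyme was inhibited; inactive = the rest.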 Shown is part of a subset that was picked to be rich in actives.

For the assay, the target named is NAD(+) hydrolase SARM1 (Homo sapiens) (UniProt Q6SZW1). In words: SARM1 TIR NADase inhibitors by HPLC, primary screen, cell lysate, HPLC readout (AID 1508615).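 Also: substrate NAD at 5 µM with 60 min at 37 °C.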 To be noted: HEK293T SAM-TIR lysate, at 5 µM, stronger effect = higher value.
NAD(+) hydrolase SARM1 (Homo sapiens), sequence (Q6SZW1 whole entry, looked up): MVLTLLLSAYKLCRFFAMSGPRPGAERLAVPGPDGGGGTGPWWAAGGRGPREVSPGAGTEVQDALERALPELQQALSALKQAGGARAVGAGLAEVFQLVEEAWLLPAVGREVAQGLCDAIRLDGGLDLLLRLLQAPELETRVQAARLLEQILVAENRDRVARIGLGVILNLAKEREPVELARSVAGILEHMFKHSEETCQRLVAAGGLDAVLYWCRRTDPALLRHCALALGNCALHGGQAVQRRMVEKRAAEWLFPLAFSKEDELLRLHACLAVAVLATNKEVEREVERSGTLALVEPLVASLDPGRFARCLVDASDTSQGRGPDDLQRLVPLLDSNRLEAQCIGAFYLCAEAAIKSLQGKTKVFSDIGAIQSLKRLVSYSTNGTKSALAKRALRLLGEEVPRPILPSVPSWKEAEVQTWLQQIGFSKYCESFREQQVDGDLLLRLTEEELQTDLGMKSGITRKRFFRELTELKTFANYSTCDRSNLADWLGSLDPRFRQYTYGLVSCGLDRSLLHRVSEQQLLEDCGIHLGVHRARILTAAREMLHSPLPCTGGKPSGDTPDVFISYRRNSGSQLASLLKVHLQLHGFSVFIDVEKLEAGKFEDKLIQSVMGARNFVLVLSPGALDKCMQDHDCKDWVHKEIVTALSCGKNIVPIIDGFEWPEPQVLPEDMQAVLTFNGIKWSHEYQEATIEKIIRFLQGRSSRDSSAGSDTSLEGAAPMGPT
As for `O=C1c2cccc(Oc3ccccc3)c2C(=O)c2cccc(Oc3ccccc3)c21`, the NAD/ADPR ratio was 3 (inactive).

On to `O=S(=O)(O)c1ccc2c(c1)C(C(Cl)(Cl)Cl)OC(C(Cl)(Cl)Cl)O2` (stereo unspecified), for which the NAD/ADPR ratio is 3 (inactive).

With `CCOC(=O)c1c[nH][nH]c1=O`, the NAD/ADPR ratio is 3 (inactive).

With `C#CCOCC1CN(c2ccccc2)C(=O)O1` (stereo unspecified), the NAD/ADPR ratio was 3 (inactive).

With `COc1ccc(C2=NC(=O)NC2c2ccc(OC)cc2)cc1` (stereo unspecified), the NAD/ADPR ratio was 3 (inactive).

As to `c1cncc(-c2nc3ccccc3s2)c1`, the NAD/ADPR ratio was 3 (inactive).

For the molecule `CCCCCn1cnc2c(=S)nc(N)[nH]c21`, the NAD/ADPR ratio was 3 (inactive).

As for `CC1=C(C#N)C(C)(C)C(C#N)=C(C)N1`, the NAD/ADPR ratio is 3 (inactive).

Consider `COc1cc(CCC(=O)O)on1`, for which the NAD/ADPR ratio is 3 (inactive).

As for `O=C(O)C(Cc1cn[nH]n1)=NO`, the NAD/ADPR ratio is 3 (inactive).

On to `O=C1c2cc([N+](=O)[O-])ccc2-c2cc(Br)c(N=C(NO)C(F)(F)F)cc21`, for which the NAD/ADPR ratio is 3 (inactive).

Consider `CCOC(=O)Cc1cc(=O)[nH]n(-c2ccccc2)c1=O`, for which the NAD/ADPR ratio is 3 (inactive).

In the case of `O=C1C=C(c2ccccc2)OC(=O)C1C(=O)c1ccccc1` (stereo unspecified), the NAD/ADPR ratio is 3 (inactive).

As to `O=C(O)C(Cc1ccccc1N(CCO)CCO)N1C(=O)c2ccccc2C1=O` (stereo unspecified), the NAD/ADPR ratio was 3 (inactive).

`Cc1ccc(-c2cssc2=S)cc1`: the NAD/ADPR ratio was 3 (inactive).

Turning to `Clc1ccc(-c2n[nH]c3c2Cc2ccccc2-3)cc1Cl`, the NAD/ADPR ratio is 3 (inactive).

Take `O=C(c1cccnc1)C1Cc2ccccc2C1=O` (stereo unspecified): the NAD/ADPR ratio was 3 (inactive).

For the molecule `COc1cc(/C=N/Nc2nc3c([nH]2)c(=O)n(C)c(=O)n3C)ccc1O`, the NAD/ADPR ratio is 3 (inactive).

Turning to `OC(C#Cc1ccccc1)(c1ccccc1)c1ccccc1`, the NAD/ADPR ratio is 3 (inactive).

Take `O=c1c2ccccc2ncn1-c1ccc(Cl)cc1`: the NAD/ADPR ratio is 3 (inactive).

As to `O=C(c1ccccc1)c1ccc(Sc2ccc([N+](=O)[O-])cc2)cc1`, the NAD/ADPR ratio was 3 (inactive).

Take `Nc1nc(=S)c2ncn(C3CCCC3)c2[nH]1`: the NAD/ADPR ratio was 3 (inactive).

Turning to `O=[N+]([O-])c1ccc(Sc2cccc[n+]2[O-])c2nonc12`, the NAD/ADPR ratio was 12.6 (active).

Take `CCC(C)Nc1nc2c(c(=O)n(C)c(=O)n2C)n1C` (stereo unspecified): the NAD/ADPR ratio was 3 (inactive).

Turning to `COc1ccc2c(c1)c1ccc3c(c1n2C)C(=O)C=CC3=O`, the NAD/ADPR ratio is 7.6 (active).

As for `O=c1oc(-c2ccccc2)c(-c2ccccc2)c2ccccc12`, the NAD/ADPR ratio was 3 (inactive).

Turning to `COc1ccc(C(=S)N2CCN(c3ccccc3Cl)CC2)cc1OC`, the NAD/ADPR ratio was 3 (inactive).

As to `O=C(NC1CCCCC1)c1cc2ccccc2cc1O`, the NAD/ADPR ratio was 3 (inactive).

For the molecule `NC(=S)Nc1cccc(Cl)c1`, the NAD/ADPR ratio is 3 (inactive).

For the molecule `Clc1nc(NCCc2ccccc2)c2cn[nH]c2n1`, the NAD/ADPR ratio is 2.8 (inactive).

As to `O=[N+]([O-])c1ccc(/C=C/c2ccncc2)cc1`, the NAD/ADPR ratio is 3 (inactive).

Consider `[O-]/[N+](=C\c1ccccc1)CC1(O)CCCCC1`, for which the NAD/ADPR ratio was 3 (inactive).

On to `c1ccc2c(c1)Oc1cccc3cccc-2c13`, for which the NAD/ADPR ratio is 3 (inactive).

As to `Nc1ccc(Br)cc1Br`, the NAD/ADPR ratio was 3 (inactive).

Turning to `Cc1cc2nc3ccc(=[N+](C)C)cc-3sc2cc1N`, the NAD/ADPR ratio is 3 (inactive).

In the case of `CSC1=NC=C(C#N)C2=NC(c3ccc(Cl)cc3)NN12` (stereo unspecified), the NAD/ADPR ratio was 3 (inactive).

On to `OC(c1cc(-c2ccc(Cl)cc2)nc2ccccc12)C1CCCCN1` (stereo unspecified), for which the NAD/ADPR ratio is 3 (inactive).

Regarding `NC(=O)SCC(=O)Nc1ccccc1C(=O)O`, the NAD/ADPR ratio is 3 (inactive).

For `CNc1ncn(-c2c(C)cccc2C)c(=O)n1`, the NAD/ADPR ratio is 3 (inactive).

In the case of `Cn1c2ccccc2c2ccc3c(c21)C(=O)C=CC3=O`, the NAD/ADPR ratio is 12.5 (active).

Regarding `CC1(C)CC(=O)C(CC(=O)c2ccccc2)=C(NN=C(N)N)C1`, the NAD/ADPR ratio is 3 (inactive).

Regarding `Cc1cc(O)c(-c2cc(O)c(C)cc2O)cc1O`, the NAD/ADPR ratio is 5.8 (active).

Turning to `Clc1nc2nc3n(c2nc1Cl)CCC3`, the NAD/ADPR ratio was 3 (inactive).

On to `CC1(C)CCCC2(C)C(OCCO)=CC(=O)C=C12` (stereo unspecified), for which the NAD/ADPR ratio was 3 (inactive).

Turning to `Cc1c(N2CCCC2)cc2c(c1NC(=O)c1ccccc1Cl)C(C)(C)CC2(C)C`, the NAD/ADPR ratio is 3 (inactive).

As for `Nc1ccc2c(c1Cl)C(=O)c1ccc(N)c(Cl)c1C2=O`, the NAD/ADPR ratio is 3 (inactive).

Regarding `Cc1cccc(Nc2sc(C(=O)c3cc4cc(Cl)ccc4o3)c(N)c2C#N)c1`, the NAD/ADPR ratio was 3 (inactive).

Take `O=C(c1cccnc1)c1cc(-c2ccccn2)c(=O)n2ccccc12`: the NAD/ADPR ratio is 3 (inactive).

For the molecule `Cc1ccc(/C=C2\CCOC2=O)cc1`, the NAD/ADPR ratio was 3 (inactive).

For `Cc1nc(Nc2ccc(F)cc2)nc(Nc2ccc(F)cc2)c1[N+](=O)[O-]`, the NAD/ADPR ratio is 3 (inactive).

For `O=C(O)CCNC1CCCCC1`, the NAD/ADPR ratio was 3 (inactive).

Regarding `CC(NC(=O)c1ccc(Cl)c(Cl)c1)c1ccc(-c2ccccc2)cc1` (stereo unspecified), the NAD/ADPR ratio is 3 (inactive).

As to `O=C(O)C(c1ccccc1)C1(O)CCCCC1` (stereo unspecified), the NAD/ADPR ratio was 3 (inactive).

`CC1(C)CC[C@]2(C(=O)n3ccnc3)CC[C@]3(C)[C@H](C(=O)C=C4[C@@]5(C)C=C(C#N)C(=O)C(C)(C)[C@@H]5CC[C@]43C)[C@@H]2C1`: the NAD/ADPR ratio was 6.5 (active).

Turning to `O=C(O)CCC1(c2ccccc2)NC(=O)NC1=O` (stereo unspecified), the NAD/ADPR ratio was 3 (inactive).

For the molecule `C=CCOc1ccnc(-c2ccccc2)n1`, the NAD/ADPR ratio was 3 (inactive).

With `O=C1CCC(NC(=O)c2ccccc2)C(=O)N1` (stereo unspecified), the NAD/ADPR ratio is 3 (inactive).

As to `c1ccc2c(c1)cnc1ccccc12`, the NAD/ADPR ratio was 3 (inactive).

With `CCOC(=O)Cc1c[nH]c(=S)[nH]c1=O`, the NAD/ADPR ratio is 3 (inactive).

On to `COC(=O)CC1(C(=O)OC)Nc2cc(Cl)c(Cl)cc2S(=O)(=O)N1O` (stereo unspecified), for which the NAD/ADPR ratio was 13.5 (active).

`Cc1cc2nc(-c3ccccn3)c(-c3ccccn3)nc2cc1C`: the NAD/ADPR ratio is 3 (inactive).

`CN(NC(=O)C(=O)NCc1ccco1)C(=O)NC1CCCCC1`: the NAD/ADPR ratio was 3 (inactive).

Turning to `CN1C(=O)CC2(C)C1=CCc1scnc12` (stereo unspecified), the NAD/ADPR ratio is 3 (inactive).

As for `CC(C)(NC(=O)c1cc(Cl)c2ccccc2c1O)C(=O)O`, the NAD/ADPR ratio was 3 (inactive).

As for `NNC(=O)CNC(=O)Nc1n[nH]c(=S)s1`, the NAD/ADPR ratio was 3 (inactive).

As for `S=C(Sc1ccc(Cl)cc1)Sc1ccc(Cl)cc1`, the NAD/ADPR ratio is 3 (inactive).

As for `Cc1ccc2c(c1)c1ccc3c(c1n2C)C(=O)C=CC3=O`, the NAD/ADPR ratio was 5.6 (active).

For the molecule `CCOc1ccc(NC(=O)c2cc3ccccc3cc2O)cc1`, the NAD/ADPR ratio was 3 (inactive).

Regarding `CN(C)c1nc(=Nc2cccc(Cl)c2)ss1`, the NAD/ADPR ratio is 11.3 (active).

With `CCN(CC)CCNC(=O)c1ccc(NCN2C(=O)NC(c3ccccc3)(c3ccccc3)C2=O)cc1`, the NAD/ADPR ratio is 3 (inactive).

Consider `CC(=O)c1cc(O)c2ccccc2c1O`, for which the NAD/ADPR ratio is 10.2 (active).

Regarding `C(=C\c1ccccn1)/c1ccccn1`, the NAD/ADPR ratio was 3 (inactive).

As for `COc1cc2c(O)cc(C(=O)O)c(-c3cc(OC)c(OC)c(OC)c3)c2cc1OC`, the NAD/ADPR ratio was 3 (inactive).

For `CC(C)C(=O)Nc1cccnc1`, the NAD/ADPR ratio was 3 (inactive).

For the molecule `Cc1ccc([N+](=O)[O-])cc1NC(=O)Nc1cccc(F)c1`, the NAD/ADPR ratio is 3 (inactive).

Regarding `NC(=O)c1ccccc1NC(=O)c1ccccc1Cl`, the NAD/ADPR ratio is 3 (inactive).
